37 compounds from PubChem BioAssay (Tox21) can be followed below.

Where “and” joins values, the source holds several entries; their conditions need not be identical. Equal entries are not always repeated. Inconclusive results are not listed. Where a call stands in place of a potency, no number is given. A number with no mark means an inactive call. Calls of active or inactive are those of the source. The call rests on the fitted dose curve; in most records, active means well fitted curve in the direction sought with a large enough effect in the repeat runs; inconclusive means weak or mixed curves; inactive means no such curve, though single readings can be large; an effect the other way counts as inactive or inconclusive.

Nuclear receptor subfamily 1 group I member 2 (Rattus norvegicus), sequence (Q9R1A7 whole entry, looked up): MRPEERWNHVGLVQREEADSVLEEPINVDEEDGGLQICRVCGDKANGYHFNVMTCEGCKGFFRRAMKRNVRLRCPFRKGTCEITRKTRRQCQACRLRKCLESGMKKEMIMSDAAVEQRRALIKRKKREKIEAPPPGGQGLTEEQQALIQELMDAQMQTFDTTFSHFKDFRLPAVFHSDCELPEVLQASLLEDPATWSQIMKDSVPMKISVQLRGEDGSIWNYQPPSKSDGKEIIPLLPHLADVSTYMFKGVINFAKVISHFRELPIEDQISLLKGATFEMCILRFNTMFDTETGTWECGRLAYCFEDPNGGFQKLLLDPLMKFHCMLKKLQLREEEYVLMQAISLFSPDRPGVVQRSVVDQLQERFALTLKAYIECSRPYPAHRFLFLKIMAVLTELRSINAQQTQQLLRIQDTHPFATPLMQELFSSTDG
Nuclear receptor subfamily 1 group I member 2 (Homo sapiens), sequence (O75469 whole entry, looked up): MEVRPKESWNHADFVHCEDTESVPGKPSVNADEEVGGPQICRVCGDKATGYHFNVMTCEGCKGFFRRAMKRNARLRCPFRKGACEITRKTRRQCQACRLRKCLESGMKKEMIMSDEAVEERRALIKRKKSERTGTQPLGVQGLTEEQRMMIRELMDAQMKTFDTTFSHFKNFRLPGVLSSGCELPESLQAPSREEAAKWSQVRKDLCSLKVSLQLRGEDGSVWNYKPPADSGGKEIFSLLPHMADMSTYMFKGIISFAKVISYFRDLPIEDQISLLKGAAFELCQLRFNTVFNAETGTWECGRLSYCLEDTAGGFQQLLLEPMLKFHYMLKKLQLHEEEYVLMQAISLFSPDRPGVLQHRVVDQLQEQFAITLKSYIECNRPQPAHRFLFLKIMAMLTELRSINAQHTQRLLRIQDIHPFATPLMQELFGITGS

Tested on in the first experiment: not listed separately
Kind of experiment: Caspase-3/7 induction in HepG2 cells by small molecules, qHTS cell viability counter screen (AID 1346981). Further: nearly all actives have a fitted effect of over 30% in size. Particulars: CellTiter-Fluor fluorescence, 17 h; series mostly up to 92.4 µM. The gist of the method:
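Multiplexed with the caspase-3/7 assay: HepG2 cells, 16 hr compound treatment, CellTiter-Fluor viability detection by fluorescence.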
Background: qHTS replaces the single test concentration by a dilution series.
On to `C=C(C)C(=O)OCCC(F)(F)C(F)(F)C(F)(F)C(F)(F)C(F)(F)C(F)(F)F`, for which the Potency entry is “inactive”.

In the case of `C=C(C)c1ccccc1`, the Potency result was “inactive”.

With `CC(C)OC(=O)c1ccccc1C(=O)OC(C)C`, the Potency entry was “inactive”.

In the case of `Cc1cc(CCC(=O)OCCOCCOCCOC(=O)CCc2cc(C)c(O)c(C(C)(C)C)c2)cc(C(C)(C)C)c1O`, the Potency result was “inactive”.

For `Cc1cc(CCCOc2c(C)cc(-c3noc(C(F)(F)F)n3)cc2C)on1`, the Potency entry was “inactive”.

For the compound `CCOC(=O)N1CCC(Nc2ccc(Cl)cc2N)CC1`, the Potency entry is “inactive”.

Consider `O=C1OC[C@H](Cc2cccc(O)c2)[C@H]1Cc1cccc(O)c1`, for which the Potency entry was “inactive”.

As to `COc1ccc2nc(S(=O)Cc3ncc(C)c(OC)c3C)[nH]c2c1` (stereo not drawn), the Potency result was “inactive”.

`CC(=O)OCC1=C(C(=O)O)N2C(=O)[C@@H](NC(=O)CSc3ccncc3)[C@H]2SC1`: the Potency entry was “inactive”.

As for `CSSc1ccoc1C`, the Potency result is “inactive”.

As for `CCCCCCCC/C=C\CCCCCCCC(=O)OCCO`, the Potency entry was “inactive”.

Consider `CCC(CO)(CO)CO`, for which the Potency result was “inactive”.

As for `CCCCC[C@H](O)/C=C/[C@H]1[C@H](O)CC(=O)[C@@H]1C/C=C\CCCC(=O)O`, the Potency entry was “inactive”.

On to `C[C@H](CS)C(=O)N1CCC[C@H]1C(=O)O`, for which the Potency entry is “inactive”.

On to `COc1ccc(CCN(C)CCCN2CCc3cc(OC)c(OC)cc3CC2=O)cc1OC`, for which the Potency entry is “inactive”.

`CC(CN(CCN(CC(C)OCCO)CC(C)OCCO)CC(C)OCCO)OCCO` (stereo not drawn): the Potency result is “inactive”.

`CC(C)COC(=O)COc1cc(Cl)c(Cl)cc1Cl`: the Potency result was “inactive”.

Take `Cc1ccc(NC(=O)N(C)C)cc1NC(=O)N(C)C`: the Potency result is “inactive”.

On to `CC(C(=O)O)c1ccc(C(=O)c2cccs2)cc1` (stereo not drawn), for which the Potency result was “inactive”.

For `CCCCCCCCCCCC(=O)OCC(O)CO` (stereo not drawn), the Potency result was “inactive”.

With `C=CCOC(=O)COCCC(C)C`, the Potency result was “inactive”.

For `CCNc1nc(N)nc(Cl)n1`, the Potency result was “inactive”.

Take `O=C(CCS)OCC(COC(=O)CCS)(COC(=O)CCS)COC(=O)CCS`: the Potency result was “inactive”.

`CC1=CC[C@@]23C[C@@H]1C(C)(C)[C@@H]2CC[C@H]3C`: the Potency entry was “inactive”.

Regarding `CC(=O)Oc1cccc(O)c1`, the Potency entry was “inactive”.

Regarding `Cc1cccc2sc(N)nc12`, the Potency result is “inactive”.

Turning to `Nc1ccc(NC(=O)c2ccc(N)cc2)cc1`, the Potency entry is “inactive”.

On to `CCCCOCCOC(=O)c1cccnc1`, for which the Potency result is “inactive”.

For the compound `Cc1ccc(S(=O)(=O)NC(=O)NC2CCCCC2)cc1`, the Potency result is “inactive”.

With `COc1ccc(-c2cc(=S)ss2)cc1`, the Potency entry was “inactive”.

Consider `OCC(CO)n1cnc(-c2ccc(F)cc2)c1-c1ccnc(Oc2ccccc2)n1`, for which the Potency result is “inactive”.

With `O=[N+]([O-])c1ccc2ncccc2c1`, the Potency result was “inactive”.

As for `FC(F)(F)C(F)(F)C(F)(F)C(F)(F)CCI`, the Potency result is “inactive”.

As for `COc1ccc(/C=C/C(=O)c2ccc(OC)cc2OC)cc1`, the Potency entry was “inactive”.

As for `CCC1CCC(CCC(=O)O)C1` (stereo not drawn), the Potency result was “inactive”.

In another experiment the target is Nuclear receptor subfamily 1 group I member 2 (Homo sapiens) (UniProt O75469). The experiment in a line: Human pregnane X receptor (PXR) small molecule agonists, qHTS assay (AID 1346982). Further: nearly all actives have a fitted effect of over 35% in size. Further: potency means the concentration at half of the fitted maximal effect. To be noted: PXR-Luc HepG2, CYP3A4 luciferase reporter, 24 h; series mostly up to 92.4 µM. The gist of the method:
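We seeded PXR-Luc HepG2 cells in assay medium containing 5% charcoal-stripped FBS, added compounds 5 hr later, incubated 24 hr, and read luminescence with ONE-Glo reagent.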
On to `C=C(C)C(=O)OCCC(F)(F)C(F)(F)C(F)(F)C(F)(F)C(F)(F)C(F)(F)F`, for which the Potency result is “inactive”.

As to `C=C(C)c1ccccc1`, the Potency entry is “inactive”.

`CC(C)OC(=O)c1ccccc1C(=O)OC(C)C`: the Potency entry is “inactive”.

For `Cc1cc(CCCOc2c(C)cc(-c3noc(C(F)(F)F)n3)cc2C)on1`, the Potency is 21.1 µM (active).

`O=c1[nH][nH]c(=O)c2cc([N+](=O)[O-])ccc12`: the Potency result is “inactive”.

`CCOC(=O)N1CCC(Nc2ccc(Cl)cc2N)CC1`: the Potency entry was “inactive”.

As for `O=C1OC[C@H](Cc2cccc(O)c2)[C@H]1Cc1cccc(O)c1`, the Potency entry was “inactive”.

For `COc1ccc2nc(S(=O)Cc3ncc(C)c(OC)c3C)[nH]c2c1` (stereo not drawn), the Potency is 53.8 µM (active) and 26.6 µM (active).

Turning to `CCC(CO)(CO)CO`, the Potency result was “inactive”.

On to `CC1CCc2nccnc21` (stereo not drawn), for which the Potency entry was “inactive”.

As to `CCCCC[C@H](O)/C=C/[C@H]1[C@H](O)CC(=O)[C@@H]1C/C=C\CCCC(=O)O`, the Potency result is “inactive”.

For `COc1ccc(CCN(C)CCCN2CCc3cc(OC)c(OC)cc3CC2=O)cc1OC`, the Potency entry was “inactive”.

In the case of `CC(CN(CCN(CC(C)OCCO)CC(C)OCCO)CC(C)OCCO)OCCO` (stereo not drawn), the Potency was 3.31 µM (active).

Turning to `CCCCCCCCCCCC(=O)OCC(O)CO` (stereo not drawn), the Potency entry is “inactive”.

In the case of `C=CCOC(=O)COCCC(C)C`, the Potency result is “inactive”.

As to `CCNc1nc(N)nc(Cl)n1`, the Potency result is “inactive”.

For the compound `O=C(CCS)OCC(COC(=O)CCS)(COC(=O)CCS)COC(=O)CCS`, the Potency entry is “inactive”.

With `CC1=CC[C@@]23C[C@@H]1C(C)(C)[C@@H]2CC[C@H]3C`, the Potency result is “inactive”.

As to `CC(=O)Oc1cccc(O)c1`, the Potency result was “inactive”.

Consider `Cc1cccc2sc(N)nc12`, for which the Potency is 55.1 µM (active).

Consider `Nc1ccc(NC(=O)c2ccc(N)cc2)cc1`, for which the Potency entry was “inactive”.

In the case of `CCCCOCCOC(=O)c1cccnc1`, the Potency entry is “inactive”.

As to `Cc1ccc(S(=O)(=O)NC(=O)NC2CCCCC2)cc1`, the Potency result is “inactive”.

With `FC(F)(F)C(F)(F)C(F)(F)C(F)(F)CCI`, the Potency result was “inactive”.

On to `COc1ccc(/C=C/C(=O)c2ccc(OC)cc2OC)cc1`, for which the Potency is 29.8 µM (active).

A further experiment has as its target Nuclear receptor subfamily 1 group I member 2 (Rattus norvegicus) (UniProt Q9R1A7). The experiment in a line: Rat pregnane X receptor (rPXR) activation by small molecules, qHTS assay (AID 1346983). Further: nearly all actives have a fitted effect of over 20% in size. Particulars: rPXR luciferase reporter cells, One-Glo luminescence, 24 h; max activation: stronger effect = higher value. The method in brief: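 Cell-based rPXR activation assay: rPXR cells, 2,000 per well, rested 5hr at 37 C, then exposed to compounds in DMSO for 24 hr at 37 C. Luciferase activity read by One-Glo luminescence after 30 min at room temperature.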
In the case of `CC(=O)OCC1=C(C(=O)O)N2C(=O)[C@@H](NC(=O)CSc3ccncc3)[C@H]2SC1`, the max activation was -5.99%.

As to `CCCCC[C@H](O)/C=C/[C@H]1[C@H](O)CC(=O)[C@@H]1C/C=C\CCCC(=O)O`, the max activation is -0.864%.

As for `C[C@H](CS)C(=O)N1CCC[C@H]1C(=O)O`, the max activation was 0.201%.

For `COc1ccc(CCN(C)CCCN2CCc3cc(OC)c(OC)cc3CC2=O)cc1OC`, the max activation is 3.44%.

`CC(C(=O)O)c1ccc(C(=O)c2cccs2)cc1` (stereo not drawn): the max activation is -2.97%.

In the case of `CCCCCCCCCCCC(=O)OCC(O)CO` (stereo not drawn), the max activation was -6.09%.

Regarding `CC(=O)Oc1cccc(O)c1`, the max activation is -5.99%.

For `Cc1ccc(S(=O)(=O)NC(=O)NC2CCCCC2)cc1`, the max activation was -5.99%.
